In PubChem BioAssay (NCATS):
Results filed as inconclusive are left out. A number with no mark means an inactive call. Active and inactive are the calls of the source. The call rests on the fitted dose curve; in most records, active means well fitted curve in the direction sought with a large enough effect; inconclusive means small, poorly fitted or top-dose-only effect, or another doubt; inactive means no such curve, though single readings can be large; an effect the other way counts as inactive or inconclusive.

Experiment: qHTS for differential inhibitors of proliferation of Plasmodium falciparum line D10 (AID 1877);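 further: parasites grown with compound for 72 h before DNA staining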;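 on activity change, negative = inhibition: plate controls were vehicle wells for no effect and reference inhibitor wells for full effect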
Details: series mostly up to 28.7 µM; activity change, negative = inhibition: at the top concentration
Potency means the concentration at half of the fitted maximal effect.

| SMILES | activity change, negative = inhibition | Potency |
| --- | --- | --- |
| COC(=O)C1=C(C)NC(C)=C([N+](=O)[O-])C1c1ccccc1C(F)(F)F (stereo not drawn) | -30% | – |
| c1ccc2c(c1)CC(N1CCN(c3cccc4c3OCCO4)CC1)C2 | -20.1% | – |
| CCCCOC(=O)NS(=O)(=O)c1sc(CC(C)C)cc1-c1ccc(Cn2c(CC)nc3c(C)cc(C)nc32)cc1 | – | 11.2 µM (active) |
| CC#CCOC(=O)c1c(C)nc2sc3c(c2c1N)CCC(O)C3 (stereo not drawn) | -10.2% | – |
| Cc1cccc(C2CN(C)CCc3c2cc(O)c(O)c3Cl)c1 (stereo not drawn) | – | 11.2 µM (active) |
| N[C@@H](Cc1ccc(F)cc1)C(=O)O | – | 17.8 µM (active) |
| COC1(C2=NCCN2)COc2ccccc2O1 (stereo not drawn) | -4.54% | – |
| Nc1ncnc2c1ncn2C1CCCO1 (stereo not drawn) | -23.4% | – |
| O=C(O)/C=C/c1ccc(O)c(O)c1 | -14.6% | – |
| Cc1cc2c(cc1Cl)N(C(=O)Nc1ccnc3ccccc13)CC2 | -20.7% | – |
| CN1CCN(c2nc3cc(C(F)(F)F)ccc3n3cccc23)CC1 | – | 11.2 µM (active) |
| O=c1oc(Cl)c(Cl)c2ccccc12 | -9.19% | – |
| Cc1cccc(C(=O)NCN2CCN(c3ccccc3C#N)CC2)c1 | -6.93% | – |
| COc1ccc(C(=O)NCc2cccnc2)cc1C(=O)NCc1cccnc1 | -16.1% | – |
| O=c1ccc2c(OCCCCc3ccccc3)c3ccoc3cc2o1 | – | 12.6 µM (active) |
| CC[C@@H]1Cc2cc(O)ccc2C2=C1c1ccc(O)cc1C[C@H]2CC | – | 11.2 µM (active) |
| O=C(O)C1CCCNC1 (stereo not drawn) | 1.55% | – |

Experiment: qHTS for differential inhibitors of proliferation of Plasmodium falciparum line Dd2 (AID 1882); further: nearly all actives have a fitted effect of over 65% in size;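 on activity change, negative = inhibition: plate controls were DMSO vehicle for no effect and 0.29 µM artemisinin for full effect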
Details: Potency: Plasmodium falciparum Dd2 proliferation inhibition; series mostly up to 28.7 µM; activity change, negative = inhibition: at the top concentration
How it was run: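 SYBR Green DNA fluorescence (ex 485, em 535 nm) after overnight lysis quantifies parasite growth; compound exposure lasted 72 h at 37 C on infected red cells at 2.5% hematocrit, 0.3% parasitemia (final). Artemisinin 0.29 uM and vehicle wells define normalization.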

| SMILES | Potency | activity change, negative = inhibition |
| --- | --- | --- |
| CC1=C(/C=C/C(C)=C/C=C/C(C)=C\C(=O)O)C(C)(C)CCC1 | 10 µM (active) | – |
| O=C(N[C@@H](Cc1ccccc1)C(=O)CCl)OCc1ccccc1 | 11.2 µM (active) | – |
| NC(N)=NC(N)=Nc1cccc(Cl)c1 | – | -0.472% |
| CCCC[C@@]1(C2CCCC2)Cc2cc(OCC(=O)O)c(Cl)c(Cl)c2C1=O | – | -18.6% |
| C/C(=C\c1ccc(C(=O)O)cc1)c1ccc2c(c1)C(C)(C)CCC2(C)C | – | 2.09% |
| Oc1cc2c(cc1O)C(c1ccccc1)CNCC2 (stereo not drawn) | – | -11.2% |
| O=c1cc(-c2ccccc2)[nH]c2nc(Cl)ccc12 | – | -1.76% |
| Nc1ccc(CCNc2ncnc3c2ncn3C2OC(CO)C(O)C2O)cc1 (stereo not drawn) | – | -10.2% |
| NC1(C(=O)O)CC1 | – | 4.73% |
| CCCCCCCCCCCCCCC[C@H](O)[C@H](N)CO | – | -5.12% |
| CC(C)(CO)Cc1cc(C(C)(C)C)c(O)c(C(C)(C)C)c1 | – | -17.9% |
| COC(=O)C(C)(N)Cc1ccc(O)cc1 (stereo not drawn) | – | -4.39% |
| CCCCCCCC/C=C\CCCCCCCC(=O)NCCc1ccc(O)c(O)c1 | 8.91 µM (active) | – |
| N#C/C(=C\c1ccc(O)c(O)c1)C(=O)NCCc1ccccc1 | 11.2 µM (active) | – |
| Cn1c(=O)[nH]c2ncn(C)c2c1=O | – | 0.0326% |
| Fc1ccc(CN(C2=NCCN2)c2c(Cl)cccc2Cl)cc1 | 7.94 µM (active) | – |
| NCC(O)c1ccc(O)c(O)c1 (stereo not drawn) | – | -26.6% |
| Cc1nc(N=Nc2cc(S(=O)(=O)O)c3cc([N+](=O)[O-])cc(S(=O)(=O)O)c3c2)c(COP(=O)(O)O)c(C=O)c1O | – | -18.3% |
| Cc1nc2c(OCc3ccccc3)cccn2c1CC#N | – | -15.9% |
| O=c1onc2cnc3ccccc3n12 | – | -3.96% |

Experiment: qHTS for differential inhibitors of proliferation of Plasmodium falciparum line W2 (AID 1883);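 further: parasites grown with compound for 72 h before lysis and staining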;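 on activity change, negative = inhibition: 0% = vehicle wells and -100% = control inhibitor wells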
Details: Potency: Plasmodium falciparum W2 proliferation inhibition; series mostly up to 28.7 µM; activity change, negative = inhibition: at the top concentration

| SMILES | Potency | activity change, negative = inhibition |
| --- | --- | --- |
| COC(=O)C1=C(C)NC(C)=C([N+](=O)[O-])C1c1ccccc1C(F)(F)F (stereo not drawn) | 12.6 µM (active) | – |
| CC1=C(/C=C/C(C)=C/C=C/C(C)=C\C(=O)O)C(C)(C)CCC1 | 8.91 µM (active) | – |
| O=C(N[C@@H](Cc1ccccc1)C(=O)CCl)OCc1ccccc1 | 8.91 µM (active) | – |
| c1ccc2c(c1)CC(N1CCN(c3cccc4c3OCCO4)CC1)C2 | 5.01 µM (active) | – |
| NC(N)=NC(N)=Nc1cccc(Cl)c1 | 5.01 µM (active) | – |
| CCCC[C@@]1(C2CCCC2)Cc2cc(OCC(=O)O)c(Cl)c(Cl)c2C1=O | 10 µM (active) | – |
| CCCCOC(=O)NS(=O)(=O)c1sc(CC(C)C)cc1-c1ccc(Cn2c(CC)nc3c(C)cc(C)nc32)cc1 | 7.94 µM (active) | – |
| Oc1cc2c(cc1O)C(c1ccccc1)CNCC2 (stereo not drawn) | 11.2 µM (active) | – |
| O=c1cc(-c2ccccc2)[nH]c2nc(Cl)ccc12 | 10 µM (active) | – |
| NC1(C(=O)O)CC1 | 12.6 µM (active) | – |
| Cc1cccc(C2CN(C)CCc3c2cc(O)c(O)c3Cl)c1 (stereo not drawn) | 7.08 µM (active) | – |
| CCCCCCCCCCCCCCC[C@H](O)[C@H](N)CO | 12.6 µM (active) | – |
| N[C@@H](Cc1ccc(F)cc1)C(=O)O | 11.2 µM (active) | – |
| CC(C)(CO)Cc1cc(C(C)(C)C)c(O)c(C(C)(C)C)c1 | 10 µM (active) | – |
| COC(=O)C(C)(N)Cc1ccc(O)cc1 (stereo not drawn) | 12.6 µM (active) | – |
| CCCCCCCC/C=C\CCCCCCCC(=O)NCCc1ccc(O)c(O)c1 | 7.94 µM (active) | – |
| N#C/C(=C\c1ccc(O)c(O)c1)C(=O)NCCc1ccccc1 | 10 µM (active) | – |
| Cn1c(=O)[nH]c2ncn(C)c2c1=O | – | -6.58% |
| Fc1ccc(CN(C2=NCCN2)c2c(Cl)cccc2Cl)cc1 | 3.55 µM (active) | – |
| NCC(O)c1ccc(O)c(O)c1 (stereo not drawn) | 11.2 µM (active) | – |
| O=C(O)/C=C/c1ccc(O)c(O)c1 | – | -14.6% |
| CN1CCN(c2nc3cc(C(F)(F)F)ccc3n3cccc23)CC1 | 5.62 µM (active) | – |
| Cc1nc(N=Nc2cc(S(=O)(=O)O)c3cc([N+](=O)[O-])cc(S(=O)(=O)O)c3c2)c(COP(=O)(O)O)c(C=O)c1O | – | -22.9% |
| O=c1ccc2c(OCCCCc3ccccc3)c3ccoc3cc2o1 | 10 µM (active) | – |
| O=c1onc2cnc3ccccc3n12 | – | -25.6% |
| CC[C@@H]1Cc2cc(O)ccc2C2=C1c1ccc(O)cc1C[C@H]2CC | 4.47 µM (active) | – |
